Measurements: the supplement of paper PMC10338343
± gives the standard deviation.

How the values were obtained:
[1] = tested on: MILI (PIWIL2) piRISC loaded with L1MC piRNA (26 nt); experiment: pre-steady-state target cleavage rate (min^-1); guide: L1MC piRNA 5'p-UAACUAAAUACUAUGCAAGCUGUAGG; higher = faster piRNA-guided slicing of the target;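 note: 1 nM active piRISC with 0.1 nM target library at 33 °C single turnover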
In short: (§1)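 A burst-and-steady-state fit was used to obtain the pre-steady-state cleavage rate. The input data were sequencing reads of uncleaved targets, normalised to depth and to weakly complementary targets, from a […] transcribed, DNA-blocked target RNA library mixed with 1 nM active affinity-purified piRISC holding one synthetic guide, with or without 500 nM GTSF1 partner protein, in HEPES–potassium acetate buffer at 33 °C for 0–8 or 0–960 min. Three trials were pooled and k3 was capped at 0.0001 min^-1.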

[2] = tested on: EfPiwi piRISC loaded with L1MC piRNA (26 nt); experiment: pre-steady-state target cleavage rate (min^-1); auxiliary factor: 500 nM Ephydatia muelleri Gtsf1; guide: L1MC piRNA 5'p-UAACUAAAUACUAUGCAAGCUGUAGG; MIWI and MILI are mouse PIWI proteins and EfPiwi is from a freshwater sponge; tags in brackets are library labels; higher = faster piRNA-guided slicing of the target
In short: as §1

[3] = auxiliary factor: 500 nM mouse GTSF1
[4] = auxiliary factor: none (no GTSF1)

Row | Sequence | pre-steady-state target cleavage rate [1, 3] | pre-steady-state target cleavage rate [1, 4] | pre-steady-state target cleavage rate [2]
1 | UCCUGGAUGUCCUUGCACAGUAUUUAGUUA | 0.145 ± 0.028 | 0.00389 ± 0.0023 | 0.00454 ± 0.0024
2 | UCCUCCUACAGCUUCCUUAGUAUUUAGUUA | 0.216 ± 0.025 | 0.00443 ± 0.002 | 0.00472 ± 0.0022
3 | UCCUGGAUCAGCUUGCAUAGUAAUUAGUAA | 0.0974 ± 0.021 | 0.00485 ± 0.0021 | 0.00487 ± 0.0027
4 | UCCUCCUACAGCUACCAUAGUAUUUAGUUA | 0.2 ± 0.021 | 0.00448 ± 0.0023 | 0.00393 ± 0.0021
5 | UCCUGCUACAGGUUGGAUAGUAUUUAGUUA | 0.204 ± 0.018 | 0.00926 ± 0.0025 | 0.00793 ± 0.0027
6 | UCCUGGAUCAGCUUGCAUAGUAUUGUAGUUA | 0.176 ± 0.018 | 0.00992 ± 0.0032 | 0.00652 ± 0.0027
7 | UCCUGGAUGUCCGUGCAUAGUAUUUAGUUA | 0.0403 ± 0.011 | 0.00675 ± 0.0027 | 0.00483 ± 0.0024
8 | UCCUCCUACAGCUUGCAUAGUAUAAAGUUA | 0.137 ± 0.023 | 0.00301 ± 0.0023 | 0.00527 ± 0.0031
9 | UCCUGGUAGAGCUUGCAUAGUAUAUAGUUA | 0.207 ± 0.027 | 0.00638 ± 0.0021 | 0.0131 ± 0.0051
10 | UCCUCCUACAGCUUGCAUAGUAUAAUGUUA | 0.158 ± 0.026 | 0.00294 ± 0.0027 | 0.00388 ± 0.0022
11 | UCCUGGUUCAGCUUGGAUAGUAUUUAGUUA | 0.191 ± 0.022 | 0.013 ± 0.0035 | 0.00792 ± 0.0035
12 | UCCUGCAACAGCUUGCAUAGUAUUUAGUAA | 0.333 ± 0.031 | 0.00819 ± 0.0029 | 0.00572 ± 0.0023
13 | UCCUGGAACAGCUUGCAGAGUAUUUAGUUA | 0.193 ± 0.019 | 0.00795 ± 0.0019 | 0.012 ± 0.003
14 | UCCUGGUAGUCCUUGCAUAGUAUUUAGUUA | 0.126 ± 0.018 | 0.00932 ± 0.003 | 0.00556 ± 0.0026
15 | UCCUGGUACAGCUUGGCAUAGUAUUUAGUUA | 0.4 ± 0.093 | 0.00473 ± 0.0036 | 0.05 ± 0.016
16 | UCCUGCUACAGCUUGGAUAGUAUUUAGUUA | 0.296 ± 0.017 | 0.0119 ± 0.0026 | 0.017 ± 0.0041
17 | UCCUGCUACAGCUUGCAUAGUAUUCUAGUUA | 0.26 ± 0.038 | 0.00709 ± 0.0024 | 0.0043 ± 0.002
18 | UCCUGGAUGUGCUUGCAUAGUAAUUAGUUA | 0.095 ± 0.013 | 0.00684 ± 0.0024 | 0.00847 ± 0.0037
19 | UCCUCCUACUGCUAGCAUAGUAUUUAGUUA | 0.232 ± 0.015 | 0.006 ± 0.0021 | 0.0131 ± 0.004
20 | UCCUGGAUGUGGUUGCAUAGUUUUUAGUUA | 0.0125 ± 0.0086 | 0.00954 ± 0.0033 | 0.00827 ± 0.0052
21 | UCCUGGAUGAACUUGCAUAGUAUUUAGUUA | 0.128 ± 0.013 | 0.00751 ± 0.0026 | 0.0179 ± 0.0064
22 | UCCUGGUACAGCAUGCAUAGUAAUUAGUUA | 0.193 ± 0.025 | 0.013 ± 0.0032 | 0.00882 ± 0.0034
23 | UCCUGGUACUGCUUGCAUAGUAUUUAGUUA | 0.174 ± 0.023 | 0.0139 ± 0.0037 | 0.0105 ± 0.0034
24 | UCCUGCUACAGCAAGCAUAGUAUUUAGUUA | 0.325 ± 0.022 | 0.00524 ± 0.0031 | 0.0176 ± 0.0059
25 | UCCUGGAUCUCCUUGCAUAGUAUUUAGUAA | 0.203 ± 0.024 | 0.00367 ± 0.0019 | 0.00383 ± 0.0026

Row | Sequence | pre-steady-state target cleavage rate [1, 3] | pre-steady-state target cleavage rate [1, 4] | pre-steady-state target cleavage rate [2]
26 | UCCUCCUACAGCUUGGAUAGUAUUAAGUUA | 0.134 ± 0.017 | 0.00275 ± 0.0027 | 0.00905 ± 0.0043
27 | UCCUCCUACAGCUUGCAUAGUAUUUAGUUC [g2:g26:cont:t1C] | 0.283 ± 0.016 | 0.0143 ± 0.0047 | 0.146 ± 0.035
28 | UCCUGCUACAGGUUGCAUAGUAUUUAGUUA | 0.246 ± 0.011 | 0.013 ± 0.0028 | 0.0242 ± 0.0053
29 | UCCUCCUACAGCUAGGAUAGUAUUUAGUUA | 0.276 ± 0.015 | 0.00685 ± 0.0019 | 0.0581 ± 0.014
30 | UCCUGGAUGAGCUUUGCAUAGUAUUUAGUUA | 0.181 ± 0.013 | 0.0103 ± 0.0021 | 0.0107 ± 0.0037
31 | UCCUGGAACAGCUUCAUAGUAUUUAGUUA | 0.252 ± 0.015 | 0.00361 ± 0.0026 | 0.0107 ± 0.0034
32 | UCCUGCUACAGCUUGGAUAGUAUAUAGUUA | 0.222 ± 0.026 | 0.00442 ± 0.0023 | 0.0128 ± 0.0037
33 | UCCUCGUACAGCUUGCAUAGUAUAUAGUUA | 0.251 ± 0.02 | 0.00528 ± 0.0018 | 0.0103 ± 0.0042
34 | UCCUGCUACAGCUCGCAUAGUAUUUAGUUA | 0.264 ± 0.015 | 0.00757 ± 0.0027 | 0.0122 ± 0.0028
35 | UCCUCCUACACCUUGCAUUGUAUUUAGUUA | 0.184 ± 0.021 | 0.0078 ± 0.002 | 0.0139 ± 0.0056
36 | UCCUCCCUACAGCUUGCAUAGUAUUUAGUUA | 0.303 ± 0.02 | 0.0107 ± 0.0027 | 0.0606 ± 0.017
37 | UCCUCCUACUGGUUGCAUAGUAUUUAGUUA | 0.226 ± 0.021 | 0.00818 ± 0.0021 | 0.1 ± 0.025
38 | UCCUGCUACAGCAUGCAUAGUAUUUAGUAA | 0.277 ± 0.03 | 0.00478 ± 0.0028 | 0.00673 ± 0.0029
39 | UCCUCCUUCAGCUUGCAUAGUAUUUUGUUA | 0.139 ± 0.021 | 0.00287 ± 0.002 | 0.00463 ± 0.0027
40 | UCCUGGAUCAGGAUGCAUAGUAUUUAGUUA | 0.156 ± 0.012 | 0.00724 ± 0.0018 | 0.0121 ± 0.0027
41 | UCCUCCUACAGCUUGCAUAGUAUUCAGUUA | 0.229 ± 0.034 | 0.00319 ± 0.0024 | 0.0063 ± 0.0029
42 | UCCUCCUACAGCUUGCUUAGUAUUUACUUA | 0.179 ± 0.02 | 0.00341 ± 0.0022 | 0.00381 ± 0.003
43 | UCCUCCUACAGCUCGCAUAGUAUUUAGUUA | 0.288 ± 0.019 | 0.0109 ± 0.0027 | 0.0845 ± 0.019
44 | UCCUGGAUCAGCGUGCAUAGUAUUUAGUUA | 0.225 ± 0.015 | 0.00697 ± 0.0035 | 0.0619 ± 0.012
45 | UCCUGGUAGAGCAUGCAUAGUAUUUAGUUA | 0.196 ± 0.018 | 0.0109 ± 0.0033 | 0.0134 ± 0.004
46 | UCCUGGUACAGGUUGCUUAGUAUUUAGUUA | 0.328 ± 0.022 | 0.0176 ± 0.0042 | 0.00576 ± 0.003
47 | UCCUGGAACUGCUAGCAUAGUAUUUAGUUA | 0.215 ± 0.015 | 0.00611 ± 0.0019 | 0.0171 ± 0.0058
48 | UCCUGGAUCAGCAUGCAUUGUAUUUAGUUA | 0.15 ± 0.014 | 0.00792 ± 0.0027 | 0.00421 ± 0.0021
49 | UCCUCCUAGCAGCUUGCAUAGUAUUUAGUUA | 0.295 ± 0.018 | 0.011 ± 0.0028 | 0.0339 ± 0.0083
50 | UCCUGCUACUGCUUGCAUAGUAAUUAGUUA | 0.175 ± 0.023 | 0.00358 ± 0.0023 | 0.00587 ± 0.0019
